# This is part of a sample that, as a whole, favours compounds with a hit. Of some 79,000 tested, about 15% had one in any assay. Values without a mark were called inactive. Calls of active or inactive are those of the source. Rule as the data show it: active = growth inhibition above about 70%; inactive = the rest.
# What was measured:
# [1] = NCI Yeast Anticancer Drug Screen. Data for the rad50 strain (AID 155);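 also: 0% = growth of vehicle-only cultures of the same strain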; conditions: S. cerevisiae rad50 strain growth inhibition, active compounds read high
# Method in brief: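 Cells are treated with compound, grown, and their growth is then scored against vehicle-only cultures of the same repair-deficient yeast strain.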
# [2] = NCI Yeast Anticancer Drug Screen. Data for the mec2-1 strain (AID 157); conditions: S. cerevisiae mec2-1 strain, active compounds read high
# Method in brief: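 Growth inhibition is read against vehicle-treated controls after compound exposure of the mec2-1 yeast strain, which is defective in DNA damage repair or cell cycle control.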
# [3] = NCI Yeast Anticancer Drug Screen. Data for the sgs1 mgt1 strain (AID 161);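 also: 0% = growth of cultures given vehicle only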; conditions: S. cerevisiae sgs1 mgt1 strain, active compounds read high
# Method in brief: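 Growth of a repair-deficient yeast mutant was monitored after compound treatment and expressed as inhibition relative to vehicle-treated cultures.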
# [4] = NCI Yeast Anticancer Drug Screen. Data for the cln2 rad14 strain (AID 165);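 also: 0% = growth equal to vehicle treated cultures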; conditions: S. cerevisiae cln2 rad14 strain, active compounds read high
# Method in brief: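 Growth inhibition, relative to vehicle-treated controls, is the read-out. The test organism is a yeast strain with defined genetic alterations, cln2 rad14.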
# [5] = NCI Yeast Anticancer Drug Screen. Data for the bub3 strain (AID 167); conditions: S. cerevisiae bub3 mutant strain, active compounds read high
# Method in brief: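 Part of a panel of yeast mutants defective in DNA damage repair or cell cycle regulation. Each strain is grown with compound, and inhibition is calculated relative to solvent-treated cultures.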
# [6] = NCI Yeast Anticancer Drug Screen. Data for the mlh1 rad18 strain (AID 175); conditions: S. cerevisiae mlh1 rad18 strain growth inhibition, active compounds read high
# Method in brief: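 Cells of a genetically altered yeast strain, deficient in DNA damage repair, were treated with compound. Their growth was then compared with that of vehicle-treated cultures to give inhibition.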
# [7] = at 5.0 µM (retest, dose inferred, filed as 0.5)
# [8] = at 50.0 µM (retest, dose inferred, filed as 5.0)
SMILES,"growth inhibition [1, 7]","growth inhibition [1, 8]",growth inhibition ([1]; at 50.0 µM),"growth inhibition [2, 7]","growth inhibition [2, 8]",growth inhibition ([2]; at 50.0 µM),"growth inhibition [3, 7]","growth inhibition [3, 8]",growth inhibition ([3]; at 50.0 µM),"growth inhibition [4, 7]","growth inhibition [4, 8]",growth inhibition ([4]; at 50.0 µM),"growth inhibition [5, 7]","growth inhibition [5, 8]",growth inhibition ([5]; at 50.0 µM),"growth inhibition [6, 7]","growth inhibition [6, 8]",growth inhibition ([6]; at 50.0 µM)
Nc1ccc(-c2ccc(Cl)cc2)cc1,0%,96% (active),96.7% (active),-2%,61%,78.7% (active),-1%,78% (active),94.5% (active),-6%,93% (active),92.2% (active),4%,61%,96.9% (active),-1%,95% (active),93.3% (active)
COc1ccc2ccc(=O)oc2c1CC=C(C)C,88% (active),98% (active),46.5%,13%,99% (active),37.6%,6%,99% (active),72.5% (active),7%,98% (active),-9.6%,14%,98% (active),62%,13%,98% (active),31.5%
CC12CCC(=O)C=C1CCC1C2CCC2(C)C(c3cnc[nH]3)CCC12 (centres undefined),51%,75% (active),77% (active),36%,46%,30.1%,39%,82% (active),65.2%,52%,43%,34.9%,53%,70% (active),69.5%,41%,70% (active),39.1%
NNc1c(Cl)cc(Cl)cc1Cl,44%,93% (active),98.2% (active),-16%,97% (active),98.9% (active),12%,94% (active),99.7% (active),21%,43%,97.8% (active),67%,93% (active),99.2% (active),51%,97% (active),99.7% (active)
O=C1C=CC(=O)C(c2ccccc2)=C1,12%,99% (active),99.5% (active),24%,99% (active),99.5% (active),18%,99% (active),99.5% (active),16%,99% (active),98.8% (active),3%,99% (active),99.5% (active),18%,99% (active),99.2% (active)
CCCCCOC(=O)C1C(=O)CC(c2ccccc2)C1c1ccccc1 (centres undefined),1%,79% (active),92.2% (active),-1%,63%,16.6%,-4%,67%,56.1%,0%,76% (active),63.9%,-5%,72% (active),45.5%,0%,85% (active),68.6%
O=C1c2ccccc2C2N1CCCN2C(=O)c1sc2ccccc2c1Cl (centres undefined),49%,98% (active),90% (active),30%,99% (active),92% (active),29%,99% (active),92.8% (active),28%,96% (active),90.3% (active),35%,98% (active),92% (active),44%,98% (active),90.5% (active)
OC(Cc1ccc(Br)cc1)CN1CCC(c2ccccc2)CC1 (centres undefined),98% (active),98% (active),83.9% (active),71% (active),71% (active),74.5% (active),97% (active),97% (active),82.8% (active),87% (active),87% (active),78.9% (active),83% (active),83% (active),87.8% (active),88% (active),88% (active),79% (active)
CC[N+]1(C)CCC(O)(c2ccc(Cl)c(Cl)c2)C(C(=O)c2ccc(Cl)c(Cl)c2)C1 (centres undefined),15%,99% (active),99.4% (active),4%,100% (active),99.6% (active),11%,99% (active),99% (active),6%,99% (active),99.5% (active),13%,100% (active),98.8% (active),7%,100% (active),99.6% (active)
CCN(CC)c1c(C(=O)/C=C/c2ccc(Cl)cc2)c(-c2ccccc2)nn(C)c1=O,18%,85% (active),82.5% (active),15%,91% (active),85.9% (active),14%,73% (active),81% (active),7%,82% (active),83.7% (active),8%,92% (active),84% (active),24%,92% (active),81.8% (active)
Cc1cc(Cl)ccc1Nc1sc(C(=O)c2cc3cc(Cl)ccc3o2)c(N)c1C#N,16%,53%,23.7%,-3%,48%,45.5%,8%,65%,45%,6%,84% (active),83% (active),13%,55%,50.1%,-7%,66%,36.5%
O=C(c1ccccc1)c1ccc2c(c1)CCCC2,-4%,-14%,76.5% (active),-12%,-23%,60.2%,-5%,-6%,76.8% (active),-5%,-48%,19.6%,2%,49%,69.7%,0%,-29%,71.4% (active)
Oc1ccc(Cc2cccc(Br)c2)c(O)c1,-2%,99% (active),99.3% (active),-4%,99% (active),99.3% (active),-2%,99% (active),99.3% (active),-9%,99% (active),99.2% (active),-3%,99% (active),99.4% (active),-3%,99% (active),99.2% (active)
C/C(CCC(=O)O)=N/Nc1ccc(C(=O)O)cc1,11%,74% (active),66%,0%,71% (active),5.4%,1%,64%,17.9%,7%,91% (active),5.85%,2%,91% (active),31.4%,5%,89% (active),23.7%
CC(C)c1cc(C(=O)[O-])c(O)c(C(C)C)c1.CC(C)c1cc(C(=O)[O-])c(O)c(C(C)C)c1.CC(C)c1cc(C(=O)[O-])c(O)c(C(C)C)c1.CC(C)c1cc(C(=O)[O-])c(O)c(C(C)C)c1.CC(C)c1cc(C(=O)[O-])c(O)c(C(C)C)c1.CC(C)c1cc(C(=O)[O-])c(O)c(C(C)C)c1.[Cu+2].[Mn+2].[Mn+2],40%,63%,43.5%,38%,57%,50.5%,31%,70% (active),44.5%,34%,53%,50.7%,37%,66%,55%,39%,66%,82.1% (active)
Cc1ccc(Nc2nc3c(s2)C(=O)c2ccccc2C3=O)c(C)c1,28%,99% (active),98.7% (active),33%,99% (active),99.5% (active),18%,99% (active),99.2% (active),7%,98% (active),98.9% (active),50%,99% (active),99.5% (active),30%,98% (active),97.8% (active)
Cc1coc(C)c1C(=S)Nc1ccc(Cl)c(C(=O)OC(C)C)c1,6%,81% (active),84% (active),-8%,77% (active),82.5% (active),-3%,81% (active),85.2% (active),20%,88% (active),81.8% (active),-15%,87% (active),82.9% (active),-9%,86% (active),81.6% (active)
CC(=O)N(C1=CC(=O)c2ccccc2C1=O)c1ccc(Cl)cc1,95% (active),97% (active),96.7% (active),92% (active),98% (active),95% (active),95% (active),97% (active),95.2% (active),52%,98% (active),90.8% (active),89% (active),98% (active),90.5% (active),92% (active),98% (active),93.5% (active)

# — PubChem BioAssay (NCI)
